# From PubChem BioAssay (NCI)
# Compounds without any hit were thinned out: in the full panel of roughly 83,000, 20% have a hit.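 Percent growth is the endpoint: 0 to 100 indicates growth inhibition (40 means 60% inhibition), 0 means no net growth, and negative values indicate cell death.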 Unmarked numbers belong to inactive results. Active and inactive are the calls of the source. How the source made its calls: active means growth percent below 10; inactive means the rest.
# Key:
# Assay in all cases: NCI-60 one-dose screen, 48 h (100 = growth as untreated, 0 = no growth, -100 = all killed)
# Conditions in all cases: 10 µM unless noted
# [1] = test system: BT-549 breast
# [2] = test system: MDA-MB-435 melanoma
# [3] = test system: SW-620 colon
# [4] = test system: MCF7 breast
# [5] = test system: HCT-116 colon
# [6] = test system: HCC-2998 colon
# [7] = test system: KM12 colon
SMILES,growth [1],growth [2],growth [3],growth [4],growth [5],growth [6],growth [7]
COC(=O)c1ccc2[nH]c(O)c(C(=Nc3ccc(N(C)C(=O)CN4CCN(C)CC4)cc3)c3cccc(OC)c3)c2c1,11.2%,31.8%,2.03% (active),6.86% (active),-5.68% (active),20.3%,4.88% (active)
Cc1cc2cn3c4ccc(O)cc4[nH]c(=O)c3c2cc1C,,0.693% (active),-100% (active),-57.2% (active),-100% (active),24.1%,-36.9% (active)
C/C=C(/C)C(=O)OC1C=C(CO)C(=O)C(OC(=O)C(C)(O)C(C)Cl)C1C(C)C (stereo unspecified),-9.98% (active),-23.2% (active),-45.7% (active),8.43% (active),-56.5% (active),-76.3% (active),-45.1% (active)
COc1ccccc1C(=O)Nc1cccc(-c2cc(=O)c3c(OC)c(OC)c(OC)cc3o2)c1,45.9%,43.5%,63.4%,53.4%,36.7%,67.8%,38.4%
CC1(C)NCCC[C@]2(C)[C@H]3CC=C4[C@@H]5C[C@](C)(COC(=O)c6ccccc6C(=O)O)CC[C@]5(C)CC[C@@]4(C)[C@]3(C)CC[C@@H]12,72.4%,,67.2%,41.1%,16.5%,73.4%,55.2%
CC/C(=N\Nc1nc2ccccc2n1C)c1ccccn1,21%,18.9%,30%,8.78% (active),11.7%,32.3%,18.5%
Cc1ncc(C(=O)Nc2ccc(CN3CCN(C)CC3)c(C(F)(F)F)c2)cc1C#Cc1cnc(NC2CC2)c2ncccc12,-91.7% (active),,-74.3% (active),-76.8% (active),-90% (active),-54.4% (active),-82.6% (active)
COc1cccc(-c2cc(-c3cc4ccccc4oc3=O)nc(N)n2)c1,,119%,103%,70%,95.1%,,95.4%
Clc1ccc(N/N=C(/c2ccccc2)c2ccccn2)nc1,55%,57.3%,44.8%,-1.28% (active),,45.1%,43.2%
Nc1nc2cc(O)ccc2n2cc3c(F)cccc3c12,,-8.3% (active),17.5%,-7.71% (active),15.1%,58.5%,35.3%
COC(=O)c1ccc2[nH]c(O)c(C(=Nc3ccc(N(C)C(=O)CN4CCN(C)CC4)cc3)c3ccc([N+](=O)[O-])cc3)c2c1,49.1%,49.9%,54.7%,30.6%,20.4%,66.7%,16.2%
NC(=O)c1c(Nc2ccccc2)nn2cc(-c3nc4ccccc4s3)c(N)nc12,102%,102%,105%,81.4%,99.1%,97.3%,99.5%
Cc1nc2c(nnn2-c2ccccc2)c2nc(-c3ccc(Cl)cc3)oc(=O)c12,107%,106%,107%,95.2%,109%,111%,113%
COc1cc(-c2c3c(cn2CCN2CCCCC2)-c2oncc2CC3)cc(OC)c1OC,105%,101%,95.2%,91%,,106%,107%
C#CCCCCCCC[C@@H]1OC(=O)[C@H]([C@@H](C)CC)NC(=O)[C@H]([C@@H](C)CC)NC(=O)CC(=O)[C@@H]1C,108%,105%,98.2%,95.4%,93.4%,106%,100%
O=C(Nc1cccc(Cn2c(=O)[nH]c3ccc(Oc4ncccn4)cc3c2=O)c1)c1ccc(Cl)cc1,41.6%,,71.5%,28%,39.2%,81.7%,15.3%

SMILES,growth [1],growth [2],growth [3],growth [4],growth [5],growth [6],growth [7]
CCN(CC)CCCC(C)Nc1c(C)cnc2cc(Cl)c(C)cc12 (stereo unspecified),69.2%,,85.9%,85.6%,56.9%,74.5%,81.9%
c1cc[c]([Bi]([c]2ccccc2)[c]2ccccc2)cc1,96.8%,90.4%,92.9%,97.5%,104%,96.5%,97.1%
Cc1cc2cn3c4ccc(O)cc4nc(N)c3c2cc1C,,-31.2% (active),11%,-46.8% (active),-100% (active),,6.3% (active)
CC(=O)OCC1O[C@@H](OC(C)=O)[C@@H](NC(=O)NS(=O)(=O)c2ccccc2)C(OC(C)=O)[C@@H]1OC(C)=O (stereo partly specified),102%,105%,111%,92.6%,108%,113%,105%
Clc1ccc(N/N=C/c2ccccn2)nc1,23.4%,24.4%,36.7%,0.994% (active),11.1%,24.5%,24.9%
Cc1ccc(C(=O)Nc2ccc(CN3CCN(C)CC3)c(C(F)(F)F)c2)cc1C#Cc1cncc2ncccc12,-82.3% (active),-93.3% (active),-66.6% (active),-65.4% (active),,34.8%,-81.6% (active)
O=C(NCCNCCO)c1cc([N+](=O)[O-])cc([N+](=O)[O-])c1O,121%,104%,103%,102%,103%,101%,108%
Cc1c([C@H](C(Cl)Cl)[C@H](O)[C@H]2C[C@H](C)C(=O)O2)ccc2c1C(=O)[C@H]1[C@H]2C[C@@H](Br)[C@@]23O[C@@H](CO[C@H]2O)CC13C (stereo partly specified),37.6%,-40% (active),14.6%,,15.1%,8.99% (active),2.99% (active)
COc1cccc(CNC(=O)c2cccc(C3CC(=O)c4c(cc(OC)c(OC)c4OC)O3)c2)c1 (stereo unspecified),32.8%,-42.4% (active),34.9%,25.3%,18.5%,95.2%,41.8%
C/C(=N\Nc1ccc(Cl)cn1)c1ccc2ccccc2n1,21.6%,31.9%,27.5%,7.14% (active),6.22% (active),38.1%,20.2%
O=C1CSC(c2ccccc2Cl)N1c1nnc(-c2ccncc2)o1 (stereo unspecified),116%,99.6%,99.6%,,85.5%,97.9%,105%
CCS(=O)(=O)OCCO[C@H]1Cc2cc3ccc(=O)oc3cc2OC1(C)C,100%,107%,97%,95.1%,106%,109%,104%
COC(=O)c1ccc(C(=Nc2ccc(N(C)C(=O)CN3CCN(C)CC3)cc2)c2c(O)[nH]c3ccc(C(=O)OC)cc23)cc1,45.8%,43.6%,18.9%,23.5%,,54.5%,15.3%
COc1cc2cn3c4ccc(O)cc4[nH]c(=O)c3c2cc1OC,,9.28% (active),16.8%,-77.9% (active),-100% (active),13.1%,-2.22% (active)
CCC(C)C1NC(=O)C(CC(C)C)NC(=O)C(C)NC(=O)C(C(C)C)NC(=O)C(CCCCN)NC(=O)C(CC(C)C)NC(=O)C(C(C)C)NC(=O)[C@H](C)NC(=O)C(C(C)CC)NC(=O)C(CCCN=C(N)N)NC(=O)C(CCCCN)NC(=O)C(CCCN=C(N)N)NC(=O)C(CCCCN)NC(=O)C([C@H](C)CC)NC(=O)C(CCCCN)NC1=O (stereo partly specified),14.4%,11.2%,19.6%,20.5%,,16.7%,-6.4% (active)
CC1=C[C@@H]2c3c(c(O)c(O)c4oc5cc(O)cc(O)c5c(=O)c34)[C@@H](c3cc(O)c(O)c4oc5cc(O)cc(O)c5c(=O)c34)[C@@H]2C(C)(C)C1,12.1%,-42.1% (active),-50.9% (active),-44.8% (active),-78.8% (active),-34.5% (active),-55.2% (active)
